compound: C#CCNC(=O)CCSSCCC(=O)NCCc1ccc(C=O)c(C=O)c1; assay: lysine labeling ratio R10:1 (500 µM / 50 µM probe), SILAC-ABPP in living cells; higher = lower intrinsic lysine reactivity toward the probe, active = 2 or less; details: HeLa; probe concentrations 500 vs 50 µM
Outline: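 With forward and reverse label swaps, light and heavy SILAC HeLa cells, alive and in PBS at room temperature, were exposed to either 500 µM or 50 µM of an alkyne-tagged lysine probe bearing a disulfide link. After mixing, lysates were clicked to biotin-azide, cut with trypsin, pulled down on neutravidin, freed with DTT, alkylated and analysed on a TIMS-TOF Pro by LC-MS/MS. The per-lysine value R is the median over forward and reverse replicates of the filtered median high-probe/low-probe MS1 peptide ratio. It is capped at 20.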

Sequence of UniProt P02786 (P02786 whole entry, looked up): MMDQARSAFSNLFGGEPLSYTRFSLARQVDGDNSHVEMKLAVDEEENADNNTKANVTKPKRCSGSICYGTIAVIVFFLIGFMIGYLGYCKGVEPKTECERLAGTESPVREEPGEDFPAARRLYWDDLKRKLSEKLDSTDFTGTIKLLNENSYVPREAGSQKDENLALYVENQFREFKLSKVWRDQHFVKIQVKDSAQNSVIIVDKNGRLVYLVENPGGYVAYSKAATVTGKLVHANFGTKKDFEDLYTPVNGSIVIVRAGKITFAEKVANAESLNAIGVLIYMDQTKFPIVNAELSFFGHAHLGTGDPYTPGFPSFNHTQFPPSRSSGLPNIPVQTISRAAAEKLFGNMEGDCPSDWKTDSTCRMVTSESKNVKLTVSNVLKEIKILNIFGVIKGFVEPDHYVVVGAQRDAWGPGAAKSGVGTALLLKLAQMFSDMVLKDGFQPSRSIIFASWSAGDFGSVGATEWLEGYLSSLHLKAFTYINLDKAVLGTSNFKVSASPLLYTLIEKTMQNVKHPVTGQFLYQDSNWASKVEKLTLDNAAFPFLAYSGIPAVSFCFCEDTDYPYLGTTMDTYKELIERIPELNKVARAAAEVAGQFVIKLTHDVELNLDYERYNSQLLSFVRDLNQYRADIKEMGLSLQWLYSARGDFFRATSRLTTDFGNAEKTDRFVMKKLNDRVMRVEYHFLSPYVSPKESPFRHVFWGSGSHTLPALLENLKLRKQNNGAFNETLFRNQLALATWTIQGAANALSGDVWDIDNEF
Sequence of UniProt P05787 (P05787 whole entry): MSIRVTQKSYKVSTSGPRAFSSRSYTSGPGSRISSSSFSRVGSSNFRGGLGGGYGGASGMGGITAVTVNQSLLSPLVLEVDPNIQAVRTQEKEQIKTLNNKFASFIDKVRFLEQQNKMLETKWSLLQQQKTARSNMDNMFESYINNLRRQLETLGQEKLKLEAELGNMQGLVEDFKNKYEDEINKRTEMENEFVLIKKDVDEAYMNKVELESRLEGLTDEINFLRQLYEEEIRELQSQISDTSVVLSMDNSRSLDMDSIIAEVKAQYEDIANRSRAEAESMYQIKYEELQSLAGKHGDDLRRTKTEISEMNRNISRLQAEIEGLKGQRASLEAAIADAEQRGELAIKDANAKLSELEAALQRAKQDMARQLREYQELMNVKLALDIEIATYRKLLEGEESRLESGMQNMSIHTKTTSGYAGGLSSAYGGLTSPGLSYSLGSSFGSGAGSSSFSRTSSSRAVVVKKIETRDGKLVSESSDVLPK
Sequence of UniProt P54136 (P54136 whole entry): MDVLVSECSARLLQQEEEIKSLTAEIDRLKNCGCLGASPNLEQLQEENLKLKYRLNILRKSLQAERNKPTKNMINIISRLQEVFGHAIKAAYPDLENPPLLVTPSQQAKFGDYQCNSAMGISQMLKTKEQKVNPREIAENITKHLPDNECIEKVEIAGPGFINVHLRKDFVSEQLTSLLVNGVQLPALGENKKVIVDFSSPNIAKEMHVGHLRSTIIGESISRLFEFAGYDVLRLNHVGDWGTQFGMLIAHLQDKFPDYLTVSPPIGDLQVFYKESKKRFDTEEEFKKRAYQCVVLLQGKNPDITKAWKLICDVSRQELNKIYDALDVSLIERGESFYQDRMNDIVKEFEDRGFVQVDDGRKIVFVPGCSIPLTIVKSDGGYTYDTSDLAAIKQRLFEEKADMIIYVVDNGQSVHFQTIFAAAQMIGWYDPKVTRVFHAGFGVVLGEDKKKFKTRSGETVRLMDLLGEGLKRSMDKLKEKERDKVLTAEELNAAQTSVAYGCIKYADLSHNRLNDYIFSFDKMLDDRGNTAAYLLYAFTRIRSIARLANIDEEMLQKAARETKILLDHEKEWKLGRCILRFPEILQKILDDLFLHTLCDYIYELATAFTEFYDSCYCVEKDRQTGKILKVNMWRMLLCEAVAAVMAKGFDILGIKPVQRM
Sequence of UniProt P17342 (P17342 whole entry): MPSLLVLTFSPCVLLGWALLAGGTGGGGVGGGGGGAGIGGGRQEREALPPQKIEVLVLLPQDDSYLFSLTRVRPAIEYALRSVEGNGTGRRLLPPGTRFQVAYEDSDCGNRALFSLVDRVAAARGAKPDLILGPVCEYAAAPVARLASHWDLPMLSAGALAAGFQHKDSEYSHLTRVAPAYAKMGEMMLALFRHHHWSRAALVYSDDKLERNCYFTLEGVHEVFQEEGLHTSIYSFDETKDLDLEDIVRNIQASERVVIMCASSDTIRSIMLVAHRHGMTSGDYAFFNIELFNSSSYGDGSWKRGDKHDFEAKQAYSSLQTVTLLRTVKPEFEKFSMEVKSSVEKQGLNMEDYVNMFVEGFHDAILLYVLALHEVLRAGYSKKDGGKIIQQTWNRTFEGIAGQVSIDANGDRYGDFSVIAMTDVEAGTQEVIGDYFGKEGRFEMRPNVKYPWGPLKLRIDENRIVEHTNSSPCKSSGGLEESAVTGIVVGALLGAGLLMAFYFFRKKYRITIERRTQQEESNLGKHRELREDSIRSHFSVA
Sequence of UniProt P00505 (P00505 whole entry): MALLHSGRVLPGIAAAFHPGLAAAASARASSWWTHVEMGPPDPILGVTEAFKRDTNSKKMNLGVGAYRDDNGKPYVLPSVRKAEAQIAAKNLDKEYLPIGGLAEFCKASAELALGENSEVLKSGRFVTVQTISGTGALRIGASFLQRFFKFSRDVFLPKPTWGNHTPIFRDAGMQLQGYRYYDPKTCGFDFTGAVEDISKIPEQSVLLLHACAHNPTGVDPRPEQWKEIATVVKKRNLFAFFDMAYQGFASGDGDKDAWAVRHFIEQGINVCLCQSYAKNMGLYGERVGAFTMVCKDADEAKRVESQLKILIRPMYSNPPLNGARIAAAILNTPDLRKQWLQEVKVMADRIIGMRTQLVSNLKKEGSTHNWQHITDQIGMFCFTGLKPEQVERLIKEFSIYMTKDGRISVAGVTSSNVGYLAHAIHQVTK
Sequence of UniProt P22413 (P22413 whole entry): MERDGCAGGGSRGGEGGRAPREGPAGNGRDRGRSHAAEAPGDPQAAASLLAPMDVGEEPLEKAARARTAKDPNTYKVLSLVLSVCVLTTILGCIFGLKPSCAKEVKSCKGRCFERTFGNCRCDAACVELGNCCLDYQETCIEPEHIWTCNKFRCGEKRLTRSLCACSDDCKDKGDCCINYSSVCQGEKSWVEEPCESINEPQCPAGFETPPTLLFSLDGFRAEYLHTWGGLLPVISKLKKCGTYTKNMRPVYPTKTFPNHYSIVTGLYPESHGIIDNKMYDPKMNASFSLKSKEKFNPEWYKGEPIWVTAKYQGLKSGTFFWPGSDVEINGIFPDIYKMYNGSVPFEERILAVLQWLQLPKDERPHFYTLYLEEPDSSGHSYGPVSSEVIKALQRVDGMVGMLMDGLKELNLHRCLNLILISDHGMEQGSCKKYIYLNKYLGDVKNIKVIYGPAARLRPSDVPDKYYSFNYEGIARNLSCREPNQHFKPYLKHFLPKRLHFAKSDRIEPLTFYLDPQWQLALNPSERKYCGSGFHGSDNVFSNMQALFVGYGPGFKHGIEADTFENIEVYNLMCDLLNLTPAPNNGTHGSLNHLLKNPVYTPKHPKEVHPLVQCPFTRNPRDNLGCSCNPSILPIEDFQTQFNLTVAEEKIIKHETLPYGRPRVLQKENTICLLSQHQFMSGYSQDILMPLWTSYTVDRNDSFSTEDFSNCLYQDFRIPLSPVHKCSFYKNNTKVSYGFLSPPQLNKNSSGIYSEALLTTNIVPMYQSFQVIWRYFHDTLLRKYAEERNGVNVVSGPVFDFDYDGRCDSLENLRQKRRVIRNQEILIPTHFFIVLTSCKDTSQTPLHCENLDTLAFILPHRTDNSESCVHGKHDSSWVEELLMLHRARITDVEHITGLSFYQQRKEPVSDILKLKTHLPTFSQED
Sequence of UniProt Q00341 (Q00341 whole entry): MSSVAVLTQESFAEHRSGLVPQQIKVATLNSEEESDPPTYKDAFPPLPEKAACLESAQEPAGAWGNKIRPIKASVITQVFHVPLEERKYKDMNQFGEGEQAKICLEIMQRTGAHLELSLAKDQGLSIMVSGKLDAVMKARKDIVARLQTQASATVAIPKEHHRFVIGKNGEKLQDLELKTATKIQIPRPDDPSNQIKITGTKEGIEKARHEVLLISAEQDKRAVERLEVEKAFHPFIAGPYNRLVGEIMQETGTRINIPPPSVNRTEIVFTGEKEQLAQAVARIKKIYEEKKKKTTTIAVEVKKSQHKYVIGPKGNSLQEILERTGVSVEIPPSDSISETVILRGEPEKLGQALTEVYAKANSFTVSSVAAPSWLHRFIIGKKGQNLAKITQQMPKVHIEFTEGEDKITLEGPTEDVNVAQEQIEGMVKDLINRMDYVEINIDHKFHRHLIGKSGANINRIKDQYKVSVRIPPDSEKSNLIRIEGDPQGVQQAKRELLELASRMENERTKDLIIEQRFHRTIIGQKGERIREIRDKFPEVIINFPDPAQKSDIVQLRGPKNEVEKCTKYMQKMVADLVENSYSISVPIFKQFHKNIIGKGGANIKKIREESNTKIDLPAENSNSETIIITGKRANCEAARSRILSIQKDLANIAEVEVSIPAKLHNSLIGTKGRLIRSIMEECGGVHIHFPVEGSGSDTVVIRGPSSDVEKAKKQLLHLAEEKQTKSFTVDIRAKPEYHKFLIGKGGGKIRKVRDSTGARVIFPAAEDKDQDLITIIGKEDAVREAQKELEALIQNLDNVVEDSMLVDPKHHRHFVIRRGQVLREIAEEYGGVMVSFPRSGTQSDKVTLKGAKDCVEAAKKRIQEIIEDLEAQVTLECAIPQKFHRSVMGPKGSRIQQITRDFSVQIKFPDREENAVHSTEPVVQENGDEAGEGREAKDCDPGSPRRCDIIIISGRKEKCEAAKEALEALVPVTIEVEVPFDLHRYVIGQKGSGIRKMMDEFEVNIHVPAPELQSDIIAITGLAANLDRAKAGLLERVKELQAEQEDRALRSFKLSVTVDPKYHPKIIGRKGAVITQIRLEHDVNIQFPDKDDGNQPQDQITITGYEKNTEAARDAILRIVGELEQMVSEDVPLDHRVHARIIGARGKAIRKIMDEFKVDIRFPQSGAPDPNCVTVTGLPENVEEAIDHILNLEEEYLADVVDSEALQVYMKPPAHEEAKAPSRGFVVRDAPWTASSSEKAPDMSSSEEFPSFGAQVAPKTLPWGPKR

Lysine labeling ratio R10:1, active:
UniProt P22413 (lysine site: K503) 1.89, THBS1 (lysine site: K968) (UniProt P07996) 1.48, UniProt Q00341 (lysine site: K510) 0.655, PSMD1 (lysine site: K890) (UniProt Q99460) 1.11, LRP8 (lysine site: K567) (UniProt Q14114) 1.53, SLC25A4 (lysine site: K245) (UniProt P12235) 1.72, UniProt P62269 (lysine site: K54) 1.41, UGT8 (lysine site: K195) (UniProt Q16880) 1.49, ITGA2 (lysine site: K603) (UniProt P17301) 1.54, SPTAN1 (lysine site: K1288) (UniProt Q13813) 1.21, UniProt Q9H336 (lysine site: K468) 1.33, NOTCH2 (lysine site: K693) (UniProt Q04721) 1.5, RARS (lysine site: K557) (UniProt P54136) 1.64, GALNT7 (lysine site: K624) (UniProt Q86SF2) 1.81

Lysine labeling ratio R10:1, inactive:
PGRMC1 (lysine site: K102) (UniProt O00264) 5.04, SLC25A5 (lysine site: K105) (UniProt P05141) 6.97, UniProt Q12884 (lysine site: K258) 3.81, SERPINH1 (lysine site: K334) (UniProt P50454) 2.28, TFRC (lysine site: K693) (UniProt P02786) 5.63, TNKS1BP1 (lysine site: K1680) (UniProt Q9C0C2) 2.22, SLC3A2 (lysine site: K217) (UniProt P08195) 7.33, UniProt O95084 (lysine site: K189) 2.74, UniProt P62805 (lysine site: K92) 7.01, RTN3 (lysine site: K998) (UniProt O95197) 4.14, HSPA4 (lysine site: K686) (UniProt P34932) 8.32, CDH2 (lysine site: K448) (UniProt P19022) 3.81, CNN2 (lysine site: K30) (UniProt Q99439) 4.32, CTNNA1 (lysine site: K748) (UniProt P35221) 2.15, NPR3 (lysine site: K208) (UniProt P17342) 5.04, LMAN1 (lysine site: K407) (UniProt P49257) 3.11, UniProt P61978 (lysine site: K405) 6.82, LDHA (lysine site: K155) (UniProt P00338) 2.54, COL5A1 (lysine site: K164) (UniProt P20908) 3.25, HNRNPU (lysine site: K614) (UniProt Q00839) 2.36, TMED9 (lysine site: K71) (UniProt Q9BVK6) 5.82, UniProt P05787 (lysine site: K483) 2.46, GOT2 (lysine site: K73) (UniProt P00505) 3.72, CACNA2D1 (lysine site: K649) (UniProt P54289) 10.1, LRP1 (lysine site: K3988) (UniProt Q07954) 4.67, CCT2 (lysine site: K82) (UniProt P78371) 2.91

Reference: the supplement of paper PMC11001985
